Most compounds without a hit are left out; they make up all but 4% or so of the library.
PAX8 reporter – inhibitors of PAX8 transcriptional activity in RMG-I cells; RMG-I TPO-luciferase reporter, SteadyGlo, 24 h; inhibition, % at 12.6 µM; hit rate 1.2% among 360,000;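 active means mean replicate inhibition at least 60% with every replicate also reaching 60%; inconclusive means only one of the two criteria is met; inactive means mean below 60% and not all replicates reaching 60%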;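 further: luciferase light reporting Pax8 driven TPO promoter activity; plate controls were median of neutral control wells for no effect and mitoxantrone controls for full effect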
Gli-Sufu antag – antagonists of Gli-Sufu signaling; Sufu-KO-LIGHT fibroblasts, Gli luciferase reporter luminescence; inhibition, % at 5 µM; hit rate 0.74% among 340,000; AID 588413;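 active means inhibition above about 55%, limit read from the data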;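 further: 0% = DMSO-treated cells and 100% = wells with medium but no cells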
Beta cell apopt – blocks beta cell apoptosis. INS-1E cytokine-induced death, ATP luminescence, 48 h; percent of positive-control rescue, neutral wells zero. protection from apoptosis, % (test concentration not listed). hit rate 0.8% among 300,000. AID 435005;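 active means Every replicate reaches about 75%, or at least half do and their mean reaches it too, limit read from the data; inconclusive means At least half of replicates reach the limit but their mean does not; inactive means Under half of replicates reach the limit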;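 further: 0% = cytokine-treated negative control wells and 100% = positive control rescue; higher means more ATP so stronger rescue from cytokine killing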
CSC inhib – blocks cancer stem cells | hit rate 1.1% among 300,000 | cancer stem cell-like cells viability, luminescence | AID 2717 | inhibition, % at 7.5 µM; in the data active means inhibition above about 75%; inconclusive means no clear call, values can overlap the other calls; tested in HMLE shEcad cells
Mdm2-MdmX inh – inhibitors of human Mdm2/MdmX interaction. hit rate 3% among 330,000. O15151+Q00987. SaOS-2 split-luciferase Mdm2/MdmX complementation, luminescence. AID 485346. inhibition, % at 8 µM;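 active means inhibition of at least 50% at 8 µM in the primary screen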
Target sequence (O15151 whole entry, looked up): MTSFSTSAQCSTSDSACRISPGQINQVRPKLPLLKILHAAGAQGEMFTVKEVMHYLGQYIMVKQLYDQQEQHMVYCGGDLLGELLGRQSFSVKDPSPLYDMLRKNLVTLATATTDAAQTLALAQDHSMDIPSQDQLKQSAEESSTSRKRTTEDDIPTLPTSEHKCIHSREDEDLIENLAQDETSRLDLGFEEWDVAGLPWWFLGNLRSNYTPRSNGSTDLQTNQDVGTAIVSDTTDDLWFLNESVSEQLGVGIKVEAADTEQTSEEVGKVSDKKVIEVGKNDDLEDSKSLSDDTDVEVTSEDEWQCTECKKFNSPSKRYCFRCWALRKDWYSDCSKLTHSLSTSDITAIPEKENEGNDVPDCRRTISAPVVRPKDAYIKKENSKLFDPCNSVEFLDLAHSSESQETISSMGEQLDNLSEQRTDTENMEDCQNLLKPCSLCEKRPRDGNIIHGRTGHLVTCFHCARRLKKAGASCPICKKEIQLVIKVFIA
Target sequence (Q00987 whole entry, looked up): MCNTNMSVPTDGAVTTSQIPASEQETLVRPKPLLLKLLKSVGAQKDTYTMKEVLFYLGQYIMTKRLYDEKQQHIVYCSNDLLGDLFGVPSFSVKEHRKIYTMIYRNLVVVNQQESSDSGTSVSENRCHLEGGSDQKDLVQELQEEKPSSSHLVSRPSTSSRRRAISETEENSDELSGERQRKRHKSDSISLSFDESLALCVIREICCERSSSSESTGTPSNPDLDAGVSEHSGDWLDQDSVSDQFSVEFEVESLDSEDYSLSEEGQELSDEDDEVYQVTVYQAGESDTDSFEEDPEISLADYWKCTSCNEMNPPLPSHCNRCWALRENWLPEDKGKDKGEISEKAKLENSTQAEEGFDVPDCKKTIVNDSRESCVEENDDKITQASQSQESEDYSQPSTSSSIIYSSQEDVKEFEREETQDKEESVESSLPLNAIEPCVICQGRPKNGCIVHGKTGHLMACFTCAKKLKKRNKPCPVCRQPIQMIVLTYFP
Shn3 3UTR inh – inhibitors of Schnurri-3 3'UTR reporter in osteoblasts | AID 588674 | inhibition, % at 12.5 µM | Clone20 osteoblast Shn3 3'UTR firefly luciferase, 24 h | hit rate 0.52% among 360,000;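 active means mean inhibition of at least 75% with every replicate also reaching 75%; inconclusive means mean inhibition at least 75% but some replicate below; inactive means mean inhibition below 75%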;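 further: 0% = median of neutral control wells and 100% = pilot-screen positive control compound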
Mdm2-MdmX conf – human Mdm2/MdmX binding inhibition, confirmed; hit rate 55% among 10,000; inhibition, % at 8 µM; shares compounds with Mdm2-MdmX inh; AID 489028; luminescent assay; in the data active means inhibition above about 40%
Full FLuc ctr – counter-screen for Mdm2/MdmX inhibitors: full-length luciferase; shares compounds with Mdm2-MdmX inh; SaOS-2 full-length luciferase counterscreen, luminescence; inhibition, % at 8 µM; hit rate 77% among 6,200;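 active means mean inhibition at 8 µM reaching about 37%, which flags the compound as non-specific, limit read from the data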;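 further: p53-null SaOS-2 cells with luciferase driven by a doxycycline-inducible promoter; compound on cells about two nights before reading with doxycycline added after day one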
* hit, by the source's call; ? = inconclusive; · = no result shown; + = active, no number.

SMILES | PAX8 reporter | Gli-Sufu antag | Beta cell apopt | CSC inhib | Mdm2-MdmX inh | Shn3 3UTR inh | Mdm2-MdmX conf | Full FLuc ctr
COc1cccc(-c2sc3ccc(OC)cc3c2-c2ccc(OCCN3CCCC3)cc2)c1 | · | 2 | · | · | 69* | 1 | 33 | 28
COc1ccccc1/C=N/NC(=O)c1cccc(OC(F)(F)C(F)F)c1 | 33 | -12 | -3 | -3 | 12 | 4 | · | ·
CC(C)NC(=O)Nc1ccc2c(c1)CC(=O)N([C@H](C)CO)C[C@H](C)[C@@H](CN(C)S(=O)(=O)c1cn(C)cn1)O2 | -8 | · | · | · | · | · | · | ·
CCCCOc1ccc(/C=C/C(=O)Nc2ccc(C(N)=O)cc2)cc1 | -6 | -3 | 9 | -3 | -2 | 2 | · | ·
COc1cc(-c2ccc3oc(-c4ccsc4)c(C#CC4(O)CCCCC4)c3c2)cc(OC)c1OC | 18 | 3 | 15 | 73 | 52* | 15 | 9 | ·
C/C(=N\NC(=O)c1cc(-c2cccnc2)nc2ccccc12)c1ccc(O)cc1O | · | 24 | 90* | 100* | 66* | 85 | 80* | 23
CC=Cc1ccc2n(c1=O)C[C@@H]1[C@@H](CO)[C@H](C(=O)NCCC)[C@H]2N1C(=O)c1ccccc1F (mixture of isomers) | 2 | · | · | · | · | · | · | ·
COc1ccc(-c2sc3ccccc3c2-c2ccc(OCCN3CCCCC3)cc2)cc1 | -20 | 6 | 103* | 139* | 88* | -12 | 20 | ·
CCOc1cc(-c2c(C#N)c(N)nc3c2CCc2ccccc2-3)ccc1O | -2 | 35 | 7 | 0 | 81* | -2 | 79* | 51*
CN1C(=O)c2cc(NC(=O)c3ccc(F)c(F)c3)ccc2OC[C@@H]2O[C@H](CC(=O)N[C@@H]3CCN(Cc4ccccc4)C3)CC[C@@H]21 | 36 | · | · | · | · | · | · | ·
CC(CCc1ccc(O)cc1)NCCC(c1ccccc1)c1ccccc1 (stereo unspecified) | 21 | 18 | -11 | -17 | 51* | -4 | 29 | ·
Cc1noc(C)c1S(=O)(=O)Nc1ccc2c(c1)C(=O)N([C@@H](C)CO)C[C@@H](C)[C@H](CN(C)Cc1ccc3c(c1)OCO3)OCCCC[C@@H](C)O2 | 0 | · | · | · | · | · | · | ·
CCOC(=O)NC(=O)CSc1nc(C)cc(C(F)(F)F)c1C#N | -92 | -25 | -13 | -3 | 59* | -34 | 15 | ·
O=C(N/N=C/c1ccc(Cl)cc1)C(=O)N1CCCCCC1 | -18 | -10 | -8 | -7 | -17 | 10 | · | ·
Cc1nc(N2CCN(C)CC2)c2sc(=S)n(-c3ccccc3)c2n1 | -26 | -12 | 1 | 0 | 4 | -11 | · | ·
Oc1cc(Nc2cccnc2)cc2cccnc12 | 0 | 8 | 9 | · | 66* | 85 | 12 | ·
CCCNC(=O)C[C@@H]1CC[C@H]2[C@@H](COC[C@@H](O)CN2C(=O)c2cccnc2)O1 | -11 | · | · | · | · | · | · | ·
O=C(Nc1ccccc1)N1CCCCN2[C@H](CO)[C@H](c3ccc(C#Cc4ccccc4)cc3)[C@@H]2C1 | 35 | · | · | · | · | · | · | ·
O=C(c1cnn2c(C(F)(F)F)cc(-c3cccs3)nc12)N1CCN(C(c2ccccc2)c2ccccc2)CC1 | · | -24 | 25 | 21 | 62* | 19 | 59* | 68*
O=C(NC1CC1)c1cc(-c2ccc(Br)cc2)nc2ccccc12 | -2 | -12 | 3 | · | 12 | 4 | · | ·
C=CC(=O)N=c1sc2ccccc2n1-c1ccccc1 | 92* | 1 | · | 48 | 82* | 10 | 80* | 37*
CCOc1cc(CNCCCN2CCOCC2)ccc1OCC(=O)Nc1cccc2ccccc12 | · | -7 | 17 | 11 | 78* | 19 | 54* | 54*
Cc1ccc(C(=O)NC2c3ccccc3-c3ccccc32)cc1 | 17 | -2 | -2 | 82* | 59* | 11 | 58* | 54*
CCNC(=O)C[C@H]1CC[C@H]2[C@@H](COc3ccc(NC(=O)c4ccccc4Cl)cc3C(=O)N2C)O1 | -17 | · | · | · | · | · | · | ·
COc1cc(CNC(C)(C)CO)cc(Br)c1OCc1ccc(Cl)cc1Cl | 13 | 14 | 3 | ? | 55* | -5 | 40* | 102*
SMILES | PAX8 reporter | Gli-Sufu antag | Beta cell apopt | CSC inhib | Mdm2-MdmX inh | Shn3 3UTR inh | Mdm2-MdmX conf | Full FLuc ctr
CCOC(=O)c1ccc(N=C2S/C(=C\c3cc(C)n(-c4cccnc4)c3C)C(=O)N2C)cc1 | · | 5 | -18 | 1 | 66* | -19 | 4 | ·
CCOC(=O)c1ccc(Nc2cc(C)nc(-c3ccccc3)n2)cc1 | 19 | 2 | 7 | 97* | 56* | 8 | 66* | 57*
CN(C)CCCN(C(=O)c1ccc(S(=O)(=O)N2CCc3ccccc32)cc1)c1nc2c(Cl)cccc2s1 | 8 | 27 | 0 | 50 | 30 | 23 | · | ·
C[C@@H]1CN([C@@H](C)CO)C(=O)Cc2cc(NC(=O)Nc3cccc4ccccc34)ccc2O[C@@H]1CN(C)Cc1ccc(C(F)(F)F)cc1 | ? | -1 | 19 | 51 | 65* | 40 | 31 | ·
CN1CCC(NC(=O)c2cc(-c3cccc(Br)c3)nc3ccccc23)CC1 | 23 | 8 | 18 | 18 | 66* | -33 | 38 | 65*
Cc1c(Cl)cccc1N/C(SCC(=O)N1CCCCCC1)=C(/C#N)c1nc2ccccc2s1 | 8 | 38 | 40 | 5 | 91* | 45 | 66* | 36
O=C(Nc1cccc(F)c1)N1CC(=O)N2[C@H](CO)[C@@H](c3ccc(C#CCC4CCCC4)cc3)[C@H]2C1 | 14 | · | · | · | · | · | · | ·
O=C(NCc1ccccc1)[C@]1(CCS(=O)(=O)c2ccccc2)N=C(c2ccc(OCCCO)cc2)O[C@@H]1c1ccccc1 | 53 | · | · | · | · | · | · | ·
Cc1ccc(NC(=O)Nc2nnc(CSCCOc3ccc(Cl)cc3)s2)cc1 | 19 | 4 | 2 | 22 | -28 | 18 | · | ·
Cc1noc(C)c1S(=O)(=O)Nc1ccc2c(c1)C(=O)N([C@H](C)CO)C[C@@H](C)[C@H](CN(C)C(=O)CCC(F)(F)F)OCCCC[C@@H](C)O2 | 3 | · | · | · | · | · | · | ·
Cc1cccc(NC(=O)c2cc3c([nH]c4ccccc43)c(C)n2)c1C | 16 | -2 | -3 | -11 | 66* | 4 | 3 | ·
COc1cccc(S(=O)(=O)N2CC[C@@H]3[C@H](CO)Nc4ccc(C#Cc5ccccc5)cc4[C@@H]32)c1 | -4 | · | · | · | · | · | · | ·
Cc1cccc(/C=N/NC(=O)Cc2ccc(Cl)cc2)c1O | 28 | 6 | · | 16 | 64* | 41 | 42* | 30
COc1ccc(OCC(=O)Nc2ccccc2N2CCCCC2)cc1 | 23 | 4 | 9 | 61 | 61* | 24 | 76* | 59*
C[C@@H]1CCCCO[C@@H](CN(C)C)[C@H](C)CN([C@H](C)CO)C(=O)c2cc(NS(=O)(=O)c3cccs3)ccc2O1 | 2 | · | · | · | · | · | · | ·

From PubChem
